TbPYK inhibitor: T. brucei pyruvate kinase inhibition. Q57TT1. TbPYK enzyme, Kinase-Glo Plus ATP luminescence, 45 min. Potency, µM (highest dose often 76.8 µM), without a hit: top-dose activity, negative = inhibition, usual class: inhibitors. 410,000 compounds, 0.12% hits. AID 624173; note: potency is the fitted concentration of half-maximal effect; nearly all actives have a fitted effect of over 50% in size
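T. brucei PYK with substrate was exposed to pin-transferred compounds across a concentration series, then started with 130 uM ADP (final). After 45 min at room temperature, Kinase-Glo Plus luminescence was read, normalized and curve-fitted.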
FMDV antiviral: antivirals against foot and mouth disease virus | FMDV antiviral cell-based qHTS | Potency, µM (highest dose often 57.9 µM), inactives show at the top dose activity change, negative = inhibition, usual class: inhibitors | 410,000 compounds, 1.2% hits | AID 1159524; calls by dose curve; tested in HEK293T cells; note: read-out not given here; potency is the fitted concentration of half-maximal effect; nearly all actives have a fitted effect of over 45% in size
Sm TGR block: S. mansoni TGR enzyme inhibition. purified TGR, DTNB reduction, TNB absorbance 405 nm. Potency, µM (highest dose often 114 µM), for the others: at the highest dose activity change, negative = inhibition, hits mostly inhibitors. 360,000 compounds, 3% hits; note: potency is the fitted concentration of half-maximal effect; nearly all actives have a fitted effect of over 60% in size
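Kinetic colorimetric format: TGR-catalysed, NADPH-driven DTNB reduction monitored via TNB absorbance. Enzyme dispensed at 20 nM; compound exposure 15 min at room temperature before reaction start.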
RE007 growth inh: less growth of the S. pombe RE007 Vpr strain; S. pombe RE007 Vpr strain, BacTiter-Glo ATP luminescence, 24 h; Potency, µM (series often up to 92.2 µM), for inactives: at the highest dose activity change, negative = less growth, usual class: inhibitors; 360,000 compounds, 0.21% hits; AID 651644; active = well fitted falling curve with a large enough effect; inconclusive = small, poorly fitted or top-dose-only effect; inactive = no such curve, though single readings can be large or run the other way; note: potency is the fitted concentration of half-maximal effect; nearly all actives have a fitted effect of over 50% in size
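Fission yeast strain RE007, carrying one chromosomally integrated HIV-1 vpr copy, was seeded at OD 0.01 in PMG+AL medium with 23 nL pinned compound. After 24 h at 30 °C and 99% humidity, viability was read by BacTiter-Glo luminescence.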
HCMV antiviral: inhibitors of human cytomegalovirus | HFF cells, HCMV-luciferase reporter, 72 h; stronger effect = lower value | activity change, negative = inhibition, % at 57.5 µM | 410,000 compounds, 4.5% hits | AID 1259415; in the data active = activity change below about -60%; inconclusive = no clear call, values can overlap the other calls; inactive = above about -39%
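Luciferase read-out from HCMV-luciferase-infected HFFs (MOI 1 PFU/cell) 72 h post infection at 37C; compounds added after 16 h cell attachment; activity normalized between buffer-only basal and Salinomycin (10uM) inhibitor controls.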
Giardia FBPA inh: inhibitors of Giardia lamblia fructose-1,6-bisphosphate aldolase. A8B2U2. Potency, µM (highest dose often 59.6 µM), for inactives: at the top dose activity, negative = inhibition, most hits filed as inhibitors. AID 2451. 290,000 compounds, 0.71% hits. purified Giardia FBPA; note: potency is the fitted concentration of half-maximal effect; nearly all actives have a fitted effect of over 55% in size
Target sequence (A8B2U2 whole entry, looked up): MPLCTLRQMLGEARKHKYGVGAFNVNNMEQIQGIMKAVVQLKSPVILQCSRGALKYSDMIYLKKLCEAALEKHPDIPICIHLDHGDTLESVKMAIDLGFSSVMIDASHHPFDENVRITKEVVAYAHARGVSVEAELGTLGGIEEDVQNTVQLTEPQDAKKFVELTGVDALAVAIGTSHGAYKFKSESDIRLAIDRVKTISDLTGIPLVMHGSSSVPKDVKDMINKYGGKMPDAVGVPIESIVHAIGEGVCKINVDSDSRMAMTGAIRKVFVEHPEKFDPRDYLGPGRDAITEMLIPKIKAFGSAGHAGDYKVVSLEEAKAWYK
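40 nM FBPA preincubated 10 min at RT with compound (up to 57.5 uM final), then substrate plus GAPDH/TPI/NAD/arsenate coupling and diaphorase/resazurin added. Fluorescence read after 20 min at RT, 525/598 nm.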
* hit, by the source's call; u = inconclusive; x = no result given; + = active, no number; [ ] = dose if it differs, or a comment. Sampled rows, rich in hits. Any-hit rate of the full collection: about 7.7%. Unless noted, calls come from the whole dose curve; as a rule, active = well fitted curve in the direction sought with a large enough effect; inconclusive = small, poorly fitted or top-dose-only effect, or another doubt; inactive = no such curve, though single readings can be large; an effect the other way counts as inactive or inconclusive. % is set by controls: 0 for no effect and ±100 for the full control effect.

SMILES	TbPYK inhibitor	FMDV antiviral	Sm TGR block	RE007 growth inh	HCMV antiviral	Giardia FBPA inh
CCOc1cc(CN2CCN(c3cccc(C(F)(F)F)c3)CC2)ccc1OC	8%	x	0%	-5%	31	u
C[C@H](NC(=O)N1CCn2c1nc1ccccc12)C(=O)N1CCCCC1	-15%	11%	-6%	-5%	+	-12%
Cc1ccc(NC(=O)Cn2c(=O)oc3cc(S(=O)(=O)NCc4ccccc4)ccc32)cc1	0%	15%	8%	x	u	x
O=C(c1cnn(-c2nccc(-c3ccccc3C(F)(F)F)n2)c1C1CC1)N1CCN(CCO)CC1	x	-7%	x	x	x	x
Oc1c(Br)c(Br)c(Br)c(Br)c1Br	-11%	-23%	3.5µM*	u	x	x
Cc1ccc2sc(C)[n+](CCO)c2c1	-23%	-10%	25µM*	-1%	-25	-20%
N#CC1(NC(=O)CSc2nc3ccc([N+](=O)[O-])cc3s2)CCCCC1	1%	u	-9%	-7%	-81*	x
Cc1ccc(CN2C(=O)c3ccccc3Sc3ccc(C(=O)N4CCC5(CC4)OCCO5)cc32)cc1	-8%	3%	-7%	x	u	x
CCn1c(C(=O)N2CCC(C(=O)N3CCN(c4ccc(OC)cc4)CC3)CC2)cc2sccc21	-7%	u	-4%	x	-25	x
COc1ccc(-c2c(C#N)c(SCC(=O)Nc3ccc(Br)cc3)nc(C)c2C(=O)Nc2ccccc2)cc1	5%	-12%	-4%	x	4	x
COc1ccccc1NC(=O)c1ccccc1NS(=O)(=O)c1cccs1	0%	-18%	0%	-22%	5	23%
Cc1cccc(OCCSc2nnc(-c3cccs3)o2)c1	1%	-11%	8%	x	25	x
CCCCCCCCCCCCCCCC(=O)C(F)(F)F	x	-20%	x	x	x	-1%
COc1cccc(CNC(=O)CN2CCCN(Cc3ccccc3)S2(=O)=O)c1	-8%	0%	11%	x	-4	x
Cc1c(C(=O)OCc2ccccc2)[nH]c2c1C(=O)CC(c1ccc(Cl)cc1)C2 (stereo unspecified)	0%	-11%	4%	x	-69*	x
CCOc1ccc(N=C(NN)c2ccc3ccccc3n2)cc1	-24%	8.9µM*	2%	-1%	-69*	u
O=C1c2ccccc2C(=O)N1c1cccc(-c2csc(Nc3ccc4c(c3)OCO4)n2)c1	x	x	50µM*	x	x	-18%
Nc1ncnc2c1nc(Br)n2[C@@H]1O[C@@H]2COP(=O)(O)O[C@H]2[C@H]1O	2%	-1%	x	-1%[18.4 µM]	-76*	x
Oc1ccc(CN2CCCCC2)c2cccnc12	1%	x	0%	-20%	-68*	u
Cc1cc(F)ccc1NC(=O)CCS(=O)(=O)c1cc2c(cc1C)NC(=O)CO2	4%	-7%	-13%	x	-105*	x
CCc1cccc(-n2nnc(-c3nsc(NC(=O)c4cccc(OC)c4)n3)c2C)c1	-10%	u	-30%	x	u	x
Cn1ncc2c(=O)[nH]nnc21	3%	-12%	x	7%	29	x
O=C(/C=C/c1ccco1)Nc1ccccn1	-21%	7%	1%	-23%	100	1%
COc1ccc(NC(=O)c2ccc(-c3ccccc3)cc2)cc1S(=O)(=O)N1CCOCC1	-16%	3.5µM*	10%	0%	-68*	-1%
COc1ccc(-c2noc(CCCC(=O)Nc3cccc(Cl)c3C)n2)cc1	1%	u	-1%	x	-77*	x
SMILES	TbPYK inhibitor	FMDV antiviral	Sm TGR block	RE007 growth inh	HCMV antiviral	Giardia FBPA inh
C[C@H](NC(=O)/C(C#N)=C/c1ccc(O)c(O)c1)c1ccccc1	x	54%	x	x	x	-7%
CCn1c(-c2cccc(OC)c2)nc2cc(NC(C)=O)cc(C(=O)N(C)CC3COCCO3)c21 (stereo unspecified)	x	2%	x	x	x	x
CC1=C(C(=O)Nc2cccnc2)C(c2ccccc2)n2nc(SCc3ccccc3)nc2N1 (stereo unspecified)	-9%	0%	-1%	x	8	x
CC(=O)n1cc(N(C(=O)CCl)c2ccc([N+](=O)[O-])cc2)c2ccccc21	-3%	10µM*	0.71µM*	-16%	u	-13%
O=[N+]([O-])c1ccccc1S(=O)(=O)N1CCN(Cc2ccccc2)CC1	-1%	-18%	1%	-2%	7	-30%
N#C/C(=N\Nc1ccc(Cl)cc1)C(=O)c1ccsc1	3%	1%	-5%	19%	-64*	-13%
Cc1cccc(NC(=O)CCC(=O)OCC(=O)c2ccc(Oc3ccc([N+](=O)[O-])cc3)cc2)c1	-8%	-14%	40µM*	-5%	-3	-2%
O=C(NC(=S)Nc1ccc(N2CCOCC2)cc1)c1ccco1	-15%	27%	40µM*	x	33	u
N#Cc1c(SCC(=O)Nc2cccc(C(F)(F)F)c2)sc2c(O)cc(=O)[nH]c12	-29%	12%	32µM*	6%	18	-14%
Cc1ccc(Nc2nc(-c3ccc(O)c(O)c3)cs2)nc1	-8%	-8%	5.6µM*	10%	-7	-26%
COc1ccc(-c2cn3nc(SCC(=O)Nc4cc(C)cc(C)c4)ccc3n2)cc1	3%	41%	-3%	x	69	x
O=C(N/N=C/c1sc2ccccc2c1O)c1ccccc1	-2%	-3%	-20%	45µM*	x	u
COc1ccc(NC(=O)CSc2nnc(-c3ccccc3C)n2C)cc1	0%	-15%	3%	17%	-67*	-5%
COc1ccc(S(=O)(=O)N2c3ccccc3OCC2C)cc1 (stereo unspecified)	-6%	-18%	2%	4%	-66*	-7%
CCCOc1ccc(/C=C2/C(=O)ON=C2C)cc1OCC	u	u	-26%	0%	21	-2%
CCCCN(CCCC)CC(O)c1cc(Cl)cc2c1-c1ccc(Cl)cc1/C2=C/c1ccc(Cl)cc1 (stereo unspecified)	-15%	x	x	x	x	x
COc1ccc(-c2cc(C3CCNCC3)[nH]n2)cc1	5%	2%	45µM*	9%	8	3%
O=C(NCCc1ccc(Cl)cc1)C(=O)NCC(c1ccco1)S(=O)(=O)c1cccs1 (stereo unspecified)	1%	u	40µM*	x	-22	x
NC(=O)c1ccc(-c2ccc(Br)cc2)o1	-2%	48%	40µM*	-11%	52	-1%
COc1cc(C=NN=c2sc3ccccc3n2C)ccc1OCCO	x	x	x	x	8	x
c1csc(CNc2ncnc3ccc(-c4ccoc4)cc23)c1	0%	-29%	-23%	x	-92*	1%
CCOC(=O)C(C)NC(=O)CCc1nnc2ccc(N3CCC(C)CC3)nn12 (stereo unspecified)	0%	-1%	-17%	0%	3	1%
CS(=O)(=O)c1sc(C#N)c2c1C(=O)CC(c1ccccc1)C2 (stereo unspecified)	4%	11µM*	0.32µM*	-4%	-104*	-13%
O=Cc1ccc(OCCOc2ccc([N+](=O)[O-])cc2)cc1	-7%	5%	1%	1%	9	-2%

Screens from PubChem.
